This excerpt belongs to a sample that is enriched for hits.
Dicer inh = blocks human Dicer maturation of pre-miR-21; Q9UPY3; cat-ELCCA pre-miR-21 Dicer processing, chemiluminescence; stronger effect = higher value; z-score at 25 µM; AID 1347074; actives 6% (n = 47,000); in the data active = z-score above about 3, passing the limit was not always enough;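 note: plate controls were vehicle for no effect and no enzyme for full effect; higher signal means more uncleaved substrate so more Dicer inhibition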
* hit, by the source's call.

How did CC(C)(CC(=O)O)CC(=O)NC1Cc2ccccc2C1 do in these assays?
Dicer inh: -0.83

What do the screens show for `c1cncc(C2=NN3C(C2)c2ccccc2OC3c2cccs2)c1` (stereo not given)?
Dicer inh: -0.24

Results for CSc1c(-c2cccs2)c(N)nn1S(=O)(=O)c1ccccc1 ?
Dicer inh: 3.94*

Results for COc1ccc(-c2c(C)oc3cc(O)cc(O)c3c2=O)cc1OC ?
Dicer inh: 2.04

How did CC1C(O)CC(c2ccccc2)N(C)C1c1ccccc1 (stereo not given) do in these assays?
Dicer inh: 7.65

What do the screens show for `CCCS(=O)(=O)N1CCN(Cc2ccc(Br)cc2)CC1`?
Dicer inh: 2.44

How did ONC(=Nc1cc(Cl)cc(Cl)c1)c1ccccc1 do in these assays?
Dicer inh: 3.02*

How did CCCC[C@@]1(C2CCCC2)Cc2cc(OCC(=O)O)c(Cl)c(Cl)c2C1=O do in these assays?
Dicer inh: 3.95*

How did Cn1c2c(c3ccccc31)/C(=N/OC(=O)c1ccc(C(C)(C)C)cc1)CCC2 do in these assays?
Dicer inh: -1.23

What do the screens show for `CCOC(=O)c1ccc(NC(=S)N/N=C/c2ccccc2Cl)cc1`?
Dicer inh: 9.89

What do the screens show for `COc1ccc(CN2CCN(Cc3ccc4c(c3)OCO4)CC2)c2ccccc12`?
Dicer inh: -0.76

Results for CCn1ncc(CNC(=O)c2cnn3c(C(F)F)cc(-c4ccc(C)cc4)nc23)c1C ?
Dicer inh: 0.29

Results for CCc1nnc(NC(=O)c2cc3ccccc3c(=O)o2)s1 ?
Dicer inh: -2.21

How did Cc1ccc(C)c(NCc2ccc3c(c2)OCO3)c1 do in these assays?
Dicer inh: 5.43*

How did O=c1c2ccccc2c(-c2ccccc2)nn1CN1CCCCC1 do in these assays?
Dicer inh: 0.88

How did N/C(Cc1cccc2ccccc12)=N\OC(=O)Nc1ccccc1 do in these assays?
Dicer inh: -1.59

What do the screens show for `CCOC(=O)/C(C#N)=C/C=C(/c1ccc(Cl)cc1)N1CCOCC1`?
Dicer inh: 0.23

How did CC1(C)CC(=O)C2=C(C1)N=C1c3ccccc3C(=O)C1C2c1cccc(F)c1 (stereo not given) do in these assays?
Dicer inh: -0.56

Results for CS(=O)(=O)N1CCN(CC(O)Cn2c3ccccc3c3ccccc32)CC1 (stereo not given) ?
Dicer inh: 1.39

What do the screens show for `CC(CN(C)Cc1ccccc1)OC(=O)c1ccc2c(c1)OCO2` (stereo not given)?
Dicer inh: 2.83

Results for CCNC(=O)c1c(C)nc2ccccn12 ?
Dicer inh: 0

How did COc1cccc2c1OC(CC(C)C)N1N=C(c3ccccc3O)CC21 (stereo not given) do in these assays?
Dicer inh: 8.32*

How did C=CCOC(=O)C(CC(=O)O)NC(=O)OCC1c2ccccc2-c2ccccc21 (stereo not given) do in these assays?
Dicer inh: -0.22

Results for COc1ccc(-c2cc(-c3cc(OC)ccc3O)[nH]n2)cc1 ?
Dicer inh: 8.07*

How did COc1cccc(Nc2nc(N)nc(CN3CCc4ccccc4C3)n2)c1 do in these assays?
Dicer inh: 0.68

Results for COc1cc(OC)cc(C(C)(C)OC(=O)N[C@H](C(=O)O)C(C)OC(C)(C)C)c1 (stereo not given in full) ?
Dicer inh: -1.12

What do the screens show for `CCc1ccc(S(=O)(=O)Nc2cccc(S(N)(=O)=O)c2)cc1`?
Dicer inh: -0.66

How did CN(C)/C=C/C(=O)c1cc(Cl)ccc1Cl do in these assays?
Dicer inh: -0.56

How did CC(C)(C)OC(=O)/C(C#N)=C/c1ccc([N+](=O)[O-])cc1 do in these assays?
Dicer inh: 8.32

How did CC(=O)/C(C=Nc1cc(C)on1)=C(\C)O do in these assays?
Dicer inh: -1.04

Results for CNS(=O)(=O)c1cc(-c2nnc3c4ccccc4c(C)nn23)ccc1OC ?
Dicer inh: 1.56

Results for c1ccc(-c2nnc3n2N=C(c2c[nH]c4ccccc24)CS3)cc1 ?
Dicer inh: -0.91

What do the screens show for `c1ccc2[nH]c(CN3CCN(c4ncnc5sc6c(c45)CCCC6)CC3)nc2c1`?
Dicer inh: -0.71

What do the screens show for `OC(CNCCNc1ccc(C(F)(F)F)cn1)COc1ccccc1` (stereo not given)?
Dicer inh: -0.99

How did O=C(O)COc1ccc(/C=C/c2nc(-c3ccccc3O)n(-c3ccccc3)n2)cc1 do in these assays?
Dicer inh: 1.29

How did CCOC(=O)C(NC(=O)c1ccccc1Cl)(Nc1ccccc1)C(F)(F)F (stereo not given) do in these assays?
Dicer inh: 1.41

Results for CN(NC(=O)NC(=O)c1c(Cl)cccc1Cl)c1cccc(Cl)c1C#N ?
Dicer inh: 0.7

What do the screens show for `COc1c(Cl)cccc1-c1cn2ccc(C)cc2n1`?
Dicer inh: 5.87*

Results for Cc1ccc(C(=O)CC2(O)C(=O)N(CCc3ccccc3)c3ccc(Br)cc32)o1 (stereo not given) ?
Dicer inh: 2.46

Results for C=CCNC(=S)NNC(=O)c1sc2nc(C)cc(C)c2c1N ?
Dicer inh: 4.17*

Results for Cc1ccc(-c2noc(COc3ccc(Cl)cc3)n2)cc1 ?
Dicer inh: 6.94

Results for Cc1onc(-c2ccccc2Cl)c1NC(=O)NNC(=S)NC(C)(C)C ?
Dicer inh: 0.64

Results for CSC1=N/C(=C/c2ccco2)C(=O)N1 ?
Dicer inh: -0.55

High-throughput results (PubChem BioAssay)
